Shiga toxin inh: inhibitors of Shiga toxin in Vero cells; Vero cells, Shiga toxin protein synthesis inhibition reporter; inhibition, % at 38.7 µM; hit rate 9.2% among 290,000; AID 2315; in the data active = inhibition mostly above about 28%, no sharp cut-off; inactive = mostly below about 43%; also: 0% is about no effect
LmPK inh: inhibitors of Leishmania mexicana pyruvate kinase; hit rate 0.37% among 290,000; Q27686; Potency, µM (top dose mostly 57.5 µM), for the others: at the top dose activity change, negative = inhibition, hits mostly inhibitors; purified LmPK, Kinase-Glo ATP luminescence, 1 h; also: potency is read from the fitted curve at half-maximal effect; % is scaled to controls: 0 for no effect and ±100 for the full control effect
Target sequence (Q27686 whole entry, looked up): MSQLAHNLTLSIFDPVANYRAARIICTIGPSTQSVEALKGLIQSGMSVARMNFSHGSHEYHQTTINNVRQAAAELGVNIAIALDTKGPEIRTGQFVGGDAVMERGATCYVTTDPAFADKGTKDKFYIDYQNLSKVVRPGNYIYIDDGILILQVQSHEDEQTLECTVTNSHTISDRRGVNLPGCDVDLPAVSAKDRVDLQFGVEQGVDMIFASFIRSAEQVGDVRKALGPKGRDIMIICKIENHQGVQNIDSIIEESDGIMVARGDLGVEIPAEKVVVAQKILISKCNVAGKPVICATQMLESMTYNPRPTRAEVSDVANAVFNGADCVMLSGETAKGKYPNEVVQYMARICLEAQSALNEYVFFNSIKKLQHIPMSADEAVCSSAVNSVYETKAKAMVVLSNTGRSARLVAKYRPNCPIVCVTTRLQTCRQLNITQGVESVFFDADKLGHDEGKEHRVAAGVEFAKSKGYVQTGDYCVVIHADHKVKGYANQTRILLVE
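Screened at intermediate enzyme activity to detect both inhibitors and activators: LmPK at 0.1 nM, with a 0.5 nM enzyme column as activation reference. PEP 0.5 mM, ADP 0.1 mM; ATP detected by luminescence after 1 h.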
Cycloheximide cs: counter-screen hit for Shiga toxin inhibitors, cycloheximide; max response, %; cell reporter, cycloheximide protein synthesis inhibition counterscreen; hit rate 12% among 300,000; in the data active = max response mostly above about 13%, no sharp cut-off; inactive = mostly below about 14%; also: read at 38.3 µM for the half of the compounds with a filed dose; 0% is about no effect
Pf growth 96h: inhibits malaria parasite growth, 96 h; P. falciparum luciferase reporter growth, 96 h; Potency, µM (series often up to 28.7 µM), inactives show at the highest dose activity change, negative = inhibition, usual class: inhibitors; hit rate 6.9% among 320,000; AID 504834; also: potency is read from the fitted curve at half-maximal effect; % is scaled to controls: 0 for no effect and ±100 for the full control effect
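Infected RBCs, 2% Hct / 0.05% parasitemia final; luciferase-reporter P. falciparum; cpd 96 h, 37 C, 5% CO2; luciferase detection reagent; luminescence.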
Pf growth 48h: inhibits P. falciparum growth in the first generation, 48 h | AID 504832 | Potency, µM (doses to about 28.7 µM), for the others: top-dose activity change, negative = inhibition, hits mostly inhibitors | P. falciparum luciferase growth in erythrocytes, 48 h | hit rate 5.9% among 310,000; also: potency is read from the fitted curve at half-maximal effect; % is scaled to controls: 0 for no effect and ±100 for the full control effect
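Here the parasites carry a stable luciferase gene and grow inside erythrocytes in Albumax-based RPMI medium with compound for one erythrocytic cycle. Activity is scored as loss of luminescent signal.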
Active calls of the source: *; ? = inconclusive; . = no result given; [ ] = dose if it differs, or a comment. A selection: hits, their analogues and other compounds. The true share with any hit is near 22%. Unless noted, calls follow the shape of the dose curve; as a rule, active = well fitted inhibition curve with a large enough effect; inconclusive = small, poorly fitted or top-dose-only effect, or another doubt; inactive = no such curve, though single readings can be large or run the other way.

SMILES	Shiga toxin inh	LmPK inh	Cycloheximide cs	Pf growth 96h	Pf growth 48h
CCCNC(=S)N1CCC(NC(=O)Nc2ccc(C)cc2)CC1	6.3	2.2%	-1.2	-20.7%	15.1%
COc1ccc(CCNC(=O)C2CC(c3c(Cl)cccc3Cl)=NO2)cc1 (configuration not stated)	-3.6	0.4%	8.7	0.8%	-8.4%
O=C1C2N=NN(CC(=O)N3N=C(c4ccccc4)CC3c3ccc([N+](=O)[O-])cc3)C2C(=O)N1c1ccccc1 (configuration not stated)	-5.5	2.8%	-3.0	?	?
COCCCn1c(-c2ccc(OC)cc2)cc(C(=O)NC2CCCCCCC2)c1C	-13.5	0.0%	-2.9	14.7µM*	13.1µM*
Cc1ccsc1CNCC(O)c1ccccc1 (configuration not stated)	-1.6	-8.2%	-1.2	-25.8%	11.7µM*
CC(OC(=O)Cn1nnc2ccccc21)C(=O)NC1CCCC1 (configuration not stated)	-13.3	1.3%	-4.2	?	6.3%
CC(C)Oc1cccc(C(=O)C2CCCN(Cc3cccn3-c3cccnc3)C2)c1 (configuration not stated)	-21.4	2.4%	1.8	11.7µM*	?
Cc1ccc(C(=O)NC(=S)Nc2cccc(NC(=O)c3ccccc3)c2)cc1[N+](=O)[O-]	6.6	0.2%	3.3	39.9%	23.5%
c1ccc(-c2nc(-c3ccc(-c4ccon4)s3)no2)cc1	61.3*	-7.1%	33.6*	107.5%	353.0%
COc1ccc(-c2cc(C(=O)NC3CCCC3)no2)cc1OC	26.1*	5.0%	24.5*	?	55.1%
COc1ccc(/C=C\C(=O)NCC(=O)N/N=C/c2cccc(OC)c2O)cc1	12.0	-3.8%	14.3	69.6%	0.0%
Cc1c(C)c2ccc(OCC(=O)Nc3ccccn3)cc2oc1=O	62.0*	-19.6%	33.6*	149.1%	122.6%
CCc1ccc(-c2cc(C)no2)cc1S(=O)(=O)NCc1ccco1	42.4*	8.3%	29.6*	28.9%	-17.0%
COc1ccc(Nc2nc(N3CCCC3)c3ccccc3n2)cc1	23.1	-8.7%	0.6	222.2%	3.29µM*
O=S(=O)(Nc1ccc2c(c1)OCCO2)c1ccc(F)cc1	-2.8	5.4%	11.6	47.9%	.
O=C(/C=C/Nc1ccccc1C(F)(F)F)c1ccco1	58.9*	-26.8%	44.0*	-9.2%	104.7%
COc1ccc(OC)c(S(=O)(=O)NC2CC(=O)N(c3cccc(F)c3)C2)c1 (configuration not stated)	.	.	.	0.0%	6.7%
Cc1nonc1C1CCCN1C(=O)c1cc(COc2ccc(F)cc2Cl)on1 (configuration not stated)	41.1	6.8%	29.1*	?	2.0%
COc1ccc(OC)c(NC(=O)CCN2CCN(c3ccccc3OC)CC2)c1	27.9	10.3%	-5.6	?	?
CC(=O)N1C(=O)C(=C2C=C(C)OC(C)=C2)c2ccccc21	-19.4	-2.3%	-7.0	?	-1.4%
COc1ccccc1N1CCN(Cc2cc(C)c(C)cc2O)CC1	-4.0	8.7%	6.1	0.329µM*	.
COCCN(C(=O)COC(=O)/C=C/c1ccc2c(c1)OCO2)c1c(N)n(Cc2ccccc2)c(=O)[nH]c1=O	.	.	.	?	-4.5%
CC1CCCCN1C(=O)Nc1cccc(C(F)(F)F)c1 (configuration not stated)	-5.0	9.0%	-1.9	24.4%	?
Cn1c(-c2ccccc2)cc2ccccc21	2.1	0.6%	7.0	23.6%	21.6%
Nc1ncc(Br)cc1S(=O)(=O)NCCC(=O)N1CCN(c2ccccc2)CC1	-8.9	4.2%	-6.0	34.1%	6.57µM*
SMILES	Shiga toxin inh	LmPK inh	Cycloheximide cs	Pf growth 96h	Pf growth 48h
CNC(=S)Nc1ccc(OCc2ccccc2)cc1	47.7*	-6.1%	43.8*	?	40.9%
CC(C)CCNC(=O)c1cc2c(s1)-c1ccccc1S(=O)(=O)C2	14.7	8.3%	15.8*	-8.6%	12.6%
Cc1cccc(NC(=O)Cc2noc3ccccc23)c1	73.8*	-3.7%	48.5*	261.7%	206.7%
C[C@H]1CCC[C@H](O)CCCCCc2cc(O)cc(O)c2C(=O)O1	-16.0	4.1%	-2.2	12µM*	?
CCN1CCN(S(=O)(=O)c2c(C)[nH]c(C)c2C(=O)N2CCCCC2)CC1	-11.0	-6.4%	-2.0	74.4%	5.7%
Cc1nnc(-c2ccccc2)nc1N(C)C	9.3	-1.5%	-1.0	43.0%	16.8%
CC(C)(C)NC(=O)CSc1nc(O)cc(=O)[nH]1	-10.0	12.3%	0.4	?	-6.8%
C/C(CC(=O)Nc1cccc(Cl)c1Cl)=N\NC(=O)c1ccccc1Br	11.2	4.0%	12.0	?	3.2%
Cc1ccc(CN2CCN(C3CCC3)CC2CCO)cc1 (configuration not stated)	.	6.3%	-1.7	?	3.7%
Cn1c(-c2nnn(-c3ccc(F)cc3)n2)cc2ccccc21	65.1*	-13.3%	54.8*	87.2%	324.3%
CCCCCc1nnc(NC(=O)C2=COCCO2)s1	.	.	.	75.3%	76.9%
COc1cccc2cc(C(=O)C3=C(O)C(=O)N(c4cc(C)on4)C3c3cccs3)oc12 (configuration not stated)	25.7	1.8%	9.1	0.0%	5.3%
CCc1ccc2nc(NC(=O)c3ccc4c(=O)[nH]c(CN5CCOCC5)nc4c3)sc2c1	64.5*	13.4%	43.3*	22.1%	.
CCc1ccc(CN(C)CC(=O)Nc2sccc2C#N)cc1	11.0	4.3%	-2.0	5.4%	-1.4%
Cc1ccccc1OCC1Cn2c(nc3c2c(=O)n(C)c(=O)n3C)O1 (configuration not stated)	-6.6	1.7%	-2.6	0.1%	8.9%
O=C(CN1CCCCC1)NC(=O)NC1CCCC1	55.5*	-0.6%	23.2*	5.0%	56.4%
Cc1ccc(C(=O)C[n+]2ccccc2)cc1	35.9*	-1.9%	24.6*	16.2%	44.5%
COc1ccccc1C(=O)NCCC(=O)NC1CCC(C)CC1 (configuration not stated)	.	.	.	161.7%	97.4%
COC(c1ccccc1)c1nnc(CCC(=O)NCCCc2ccccc2)o1 (configuration not stated)	23.4	1.7%	17.4*	?	-0.2%
COc1ccc(C(=O)Nc2ccccc2C(=O)N2CCCCC2C)cc1 (configuration not stated)	-13.6	2.7%	4.2	18.2%	10.4%
O=C(C1CCCN(S(=O)(=O)c2cccc3nonc23)C1)N1CCN(c2ccccc2Cl)CC1 (configuration not stated)	-18.0	1.7%	-3.6	11.7µM*	11.7µM*
COc1ccc(N/C=C/C(=O)C(F)(F)F)cc1	-57.8	4.2%	15.2	-17.1%	5.7%
Cc1ccc2c(c1)c1ncnc(N3CCOCC3)c1n2C	94.3*	7.4%	28.4*	?	?
COc1ccc(-c2nc(-c3cccnc3)no2)cc1	59.2*	-15.2%	45.1*	258.4%	140.5%
CCc1nnc(NS(=O)(=O)c2ccc(NC(=O)CCC(=O)OC)cc2)s1	-10.8	-0.1%	0.3	?	0.0%
